Data on 14 molecules can be found in ChEMBL document CHEMBL1157539, “Thousands of chemical starting points for antimalarial lead identification” (Nature, 2010).

Each structure is given as a SMILES string.

The subject of this experiment is HepG2. In words: GSK_TCMDC: Percent inhibition of human HepG2 cell line. Test compounds present at 10uM. The format is functional.
In the case of `Cc1cc2c(/C=C/C(=O)NC3CCC(CCN4CCc5ccc(C#N)cc5CC4)CC3)cccc2[nH]1.Cl` (centres undefined), the Inhibition (as a rule, the drop in the measured response relative to a control, in per cent) turned out to be 16%.
For `C#CCN(Cc1cc2c(=O)[nH]c(N)nc2cc1C)c1ccc(C(=O)N[C@@H](CCC(=O)O)C(=O)O)cc1` the value was 28%; for `COc1cc(Nc2nccc(N3CCC(NC(=O)Nc4cc(C)ccc4C)C3)n2)cc(OC)c1OC` (centres undefined), 13%.
For `O=C(Nc1ccc2c(c1)CCN2C1CCN(Cc2cc(F)cc(F)c2F)C1)c1ccco1` (centres undefined), the Inhibition came to 0%.
For `NCc1ccc(CNCc2ccc(-c3ccc(-c4nc5cc(C(F)(F)F)ccc5[nH]4)s3)cc2)cc1.O=C(O)C(F)(F)F` the value was 34%; for `CCN1CCN(c2cc(C)c3cc(NC(=O)c4ccc(Br)o4)ccc3n2)CC1`, 0%; for `COc1ccc(-n2ccnc2SCC(=O)Nc2cc(C)ccc2C)c(OC)c1`, 2%.
On to `CC(C)c1ccc(NC(=O)c2ccc(CN3CCCN(Cc4cccc(Cl)c4)CC3)cc2)cc1.O=C(O)C(F)(F)F`, for which the Inhibition stood at 45%.
In the case of `C=CCn1c(=N)c(C(=O)NCc2ccc(F)cc2)cc2c(=O)n3cccc(C)c3nc21`, the Inhibition was 16%.
For `C=Cc1sc(CNCCCNc2cc(=O)c3ccccc3[nH]2)c(C)c1Br` the value was 0%; for `CCC(C)NC(=O)Nc1ccc(-c2cccc(-c3nc4cccc(C)c4[nH]3)c2)cc1` (centres undefined), 55%.
For `Cc1cc(C)c2cc(CNCCCNc3nc4ccccc4[nH]3)[nH]c2c1` the value was 32%; for `Nc1ccc2nc(C=Cc3ccccc3)[nH]c2c1`, 7%.
For `O=C(Nc1ccc2c(c1)CCN2C1CCN(Cc2ccc(C(F)(F)F)cc2F)C1)c1ccco1` (centres undefined) the value was 9%.
